Experimental data: ChEMBL document CHEMBL2218924, “A broad activity screen in support of a chemogenomic map for kinase signalling research and drug discovery” (Biochem J, 2013); call rule not given here

Columns and labels:
[1] = molecular target: T1, Testis-specific serine/threonine-protein kinase 1 (Homo sapiens) (UniProt Q9BXA7); conditions: at 1 µM
T1 sequence (whole entry): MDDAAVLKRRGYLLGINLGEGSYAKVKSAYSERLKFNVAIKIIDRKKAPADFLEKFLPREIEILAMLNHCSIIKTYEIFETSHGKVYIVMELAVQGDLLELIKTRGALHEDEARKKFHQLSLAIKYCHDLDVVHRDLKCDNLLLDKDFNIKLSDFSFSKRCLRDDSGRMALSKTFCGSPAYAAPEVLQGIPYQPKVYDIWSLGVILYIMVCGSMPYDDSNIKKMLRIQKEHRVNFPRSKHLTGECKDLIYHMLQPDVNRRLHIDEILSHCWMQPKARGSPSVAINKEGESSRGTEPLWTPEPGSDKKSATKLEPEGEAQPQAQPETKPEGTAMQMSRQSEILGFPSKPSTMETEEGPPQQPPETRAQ

[2] = molecular target: T1, Testis-specific serine/threonine-protein kinase 1 (Homo sapiens); conditions: at 10 µM
[3] = molecular target: T2, Testis-specific serine/threonine-protein kinase 2 (Homo sapiens) (UniProt Q96PF2); conditions: at 10 µM
T2 sequence (whole entry): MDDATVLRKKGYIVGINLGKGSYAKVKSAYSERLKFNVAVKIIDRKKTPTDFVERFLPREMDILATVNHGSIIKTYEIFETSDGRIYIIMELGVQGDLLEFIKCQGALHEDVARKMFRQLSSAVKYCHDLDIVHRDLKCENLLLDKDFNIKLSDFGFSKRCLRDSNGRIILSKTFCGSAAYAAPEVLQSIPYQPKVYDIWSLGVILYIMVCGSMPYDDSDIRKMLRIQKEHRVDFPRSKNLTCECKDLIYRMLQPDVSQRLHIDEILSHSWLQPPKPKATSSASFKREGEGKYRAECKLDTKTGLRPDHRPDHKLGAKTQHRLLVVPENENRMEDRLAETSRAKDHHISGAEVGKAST

[4] = molecular target: T3, Tyrosine-protein kinase Tec (Homo sapiens) (UniProt P42680); conditions: at 1 µM
T3 sequence (whole entry): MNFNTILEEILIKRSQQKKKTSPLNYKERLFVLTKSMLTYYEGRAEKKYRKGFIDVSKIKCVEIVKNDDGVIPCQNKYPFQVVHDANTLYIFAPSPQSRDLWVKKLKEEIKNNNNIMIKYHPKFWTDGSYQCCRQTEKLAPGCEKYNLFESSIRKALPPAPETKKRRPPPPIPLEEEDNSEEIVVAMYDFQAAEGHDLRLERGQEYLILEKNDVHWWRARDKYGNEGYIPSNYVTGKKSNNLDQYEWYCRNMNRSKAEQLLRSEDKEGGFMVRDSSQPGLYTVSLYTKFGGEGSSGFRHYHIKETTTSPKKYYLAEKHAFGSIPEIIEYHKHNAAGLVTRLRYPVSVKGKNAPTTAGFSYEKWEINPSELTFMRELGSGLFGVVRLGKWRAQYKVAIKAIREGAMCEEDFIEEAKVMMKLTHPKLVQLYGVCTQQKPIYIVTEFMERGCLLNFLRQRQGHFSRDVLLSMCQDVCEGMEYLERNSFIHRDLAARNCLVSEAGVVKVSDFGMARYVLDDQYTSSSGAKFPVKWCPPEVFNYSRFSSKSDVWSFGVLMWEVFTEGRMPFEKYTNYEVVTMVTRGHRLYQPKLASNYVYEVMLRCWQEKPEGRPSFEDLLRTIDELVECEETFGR

[5] = molecular target: T3, Tyrosine-protein kinase Tec (Homo sapiens); conditions: at 10 µM
[6] = molecular target: High affinity nerve growth factor receptor (Homo sapiens) (UniProt P04629); conditions: at 1 µM
Sequence of High affinity nerve growth factor receptor (Homo sapiens) (P04629 33-796 limits assumed): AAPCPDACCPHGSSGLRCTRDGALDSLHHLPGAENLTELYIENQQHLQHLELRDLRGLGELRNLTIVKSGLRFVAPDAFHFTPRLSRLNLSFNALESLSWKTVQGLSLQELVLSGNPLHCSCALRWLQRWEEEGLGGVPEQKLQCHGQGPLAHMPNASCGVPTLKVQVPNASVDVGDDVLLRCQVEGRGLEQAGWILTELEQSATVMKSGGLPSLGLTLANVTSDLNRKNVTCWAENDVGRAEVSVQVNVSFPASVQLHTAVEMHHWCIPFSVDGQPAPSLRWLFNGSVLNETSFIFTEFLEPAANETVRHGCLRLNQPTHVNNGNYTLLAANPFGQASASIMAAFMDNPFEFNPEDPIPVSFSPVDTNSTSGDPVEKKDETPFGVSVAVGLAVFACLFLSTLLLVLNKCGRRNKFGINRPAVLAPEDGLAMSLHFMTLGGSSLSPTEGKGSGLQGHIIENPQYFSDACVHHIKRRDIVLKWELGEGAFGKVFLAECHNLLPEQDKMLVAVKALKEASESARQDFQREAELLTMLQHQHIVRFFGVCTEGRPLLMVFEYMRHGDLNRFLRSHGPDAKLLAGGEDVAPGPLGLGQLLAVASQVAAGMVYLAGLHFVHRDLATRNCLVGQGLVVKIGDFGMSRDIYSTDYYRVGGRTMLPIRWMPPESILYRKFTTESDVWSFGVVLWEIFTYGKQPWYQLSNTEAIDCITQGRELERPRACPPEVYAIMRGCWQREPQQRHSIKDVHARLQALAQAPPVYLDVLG

[7] = molecular target: High affinity nerve growth factor receptor (Homo sapiens) (UniProt P04629); conditions: at 10 µM
[8] = molecular target: BDNF/NT-3 growth factors receptor (Homo sapiens) (UniProt Q16620); conditions: at 1 µM
Sequence of BDNF/NT-3 growth factors receptor (Homo sapiens) (Q16620 32-822 limits assumed): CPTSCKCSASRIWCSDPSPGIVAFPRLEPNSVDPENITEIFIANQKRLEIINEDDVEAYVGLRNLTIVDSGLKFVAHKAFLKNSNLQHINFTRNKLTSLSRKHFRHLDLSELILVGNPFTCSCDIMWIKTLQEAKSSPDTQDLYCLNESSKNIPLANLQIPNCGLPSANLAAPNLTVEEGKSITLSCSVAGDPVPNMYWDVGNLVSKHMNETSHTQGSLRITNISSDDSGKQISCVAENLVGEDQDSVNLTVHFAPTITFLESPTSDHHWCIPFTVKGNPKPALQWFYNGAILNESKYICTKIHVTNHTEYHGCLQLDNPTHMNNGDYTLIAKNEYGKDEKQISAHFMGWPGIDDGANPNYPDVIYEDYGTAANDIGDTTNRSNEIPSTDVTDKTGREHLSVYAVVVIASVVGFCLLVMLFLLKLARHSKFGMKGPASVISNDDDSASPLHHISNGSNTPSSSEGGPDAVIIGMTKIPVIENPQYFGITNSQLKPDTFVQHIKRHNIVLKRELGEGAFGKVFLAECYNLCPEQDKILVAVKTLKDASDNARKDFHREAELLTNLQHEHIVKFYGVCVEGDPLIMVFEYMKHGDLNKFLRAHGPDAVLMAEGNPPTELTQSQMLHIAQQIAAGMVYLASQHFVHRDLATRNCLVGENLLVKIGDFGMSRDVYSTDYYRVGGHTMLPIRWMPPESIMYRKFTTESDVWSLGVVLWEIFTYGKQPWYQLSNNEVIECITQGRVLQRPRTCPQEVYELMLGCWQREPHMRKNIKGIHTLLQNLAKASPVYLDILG

[9] = molecular target: BDNF/NT-3 growth factors receptor (Homo sapiens) (UniProt Q16620); conditions: at 10 µM
[10] = molecular target: T4, Tyrosine-protein kinase TXK (Homo sapiens) (UniProt P42681); conditions: at 1 µM
T4 sequence (whole entry): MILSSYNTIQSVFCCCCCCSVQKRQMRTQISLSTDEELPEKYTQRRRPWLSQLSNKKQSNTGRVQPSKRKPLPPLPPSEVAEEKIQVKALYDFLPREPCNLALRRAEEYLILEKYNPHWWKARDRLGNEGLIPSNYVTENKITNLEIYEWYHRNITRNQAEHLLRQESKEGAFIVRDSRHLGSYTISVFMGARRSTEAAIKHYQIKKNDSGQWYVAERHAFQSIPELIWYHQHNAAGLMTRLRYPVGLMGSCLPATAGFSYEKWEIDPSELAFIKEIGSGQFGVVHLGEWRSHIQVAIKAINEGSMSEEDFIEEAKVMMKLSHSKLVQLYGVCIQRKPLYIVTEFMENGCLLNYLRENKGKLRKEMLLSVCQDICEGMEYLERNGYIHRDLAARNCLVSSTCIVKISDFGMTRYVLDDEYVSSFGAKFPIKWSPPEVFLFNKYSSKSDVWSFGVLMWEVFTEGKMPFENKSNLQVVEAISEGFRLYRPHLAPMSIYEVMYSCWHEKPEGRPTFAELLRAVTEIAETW

[11] = molecular target: T4, Tyrosine-protein kinase TXK (Homo sapiens); conditions: at 10 µM
[12] = molecular target: T5, Serine/threonine-protein kinase ULK3 (Homo sapiens) (UniProt Q6PHR2); conditions: at 1 µM
T5 sequence (whole entry): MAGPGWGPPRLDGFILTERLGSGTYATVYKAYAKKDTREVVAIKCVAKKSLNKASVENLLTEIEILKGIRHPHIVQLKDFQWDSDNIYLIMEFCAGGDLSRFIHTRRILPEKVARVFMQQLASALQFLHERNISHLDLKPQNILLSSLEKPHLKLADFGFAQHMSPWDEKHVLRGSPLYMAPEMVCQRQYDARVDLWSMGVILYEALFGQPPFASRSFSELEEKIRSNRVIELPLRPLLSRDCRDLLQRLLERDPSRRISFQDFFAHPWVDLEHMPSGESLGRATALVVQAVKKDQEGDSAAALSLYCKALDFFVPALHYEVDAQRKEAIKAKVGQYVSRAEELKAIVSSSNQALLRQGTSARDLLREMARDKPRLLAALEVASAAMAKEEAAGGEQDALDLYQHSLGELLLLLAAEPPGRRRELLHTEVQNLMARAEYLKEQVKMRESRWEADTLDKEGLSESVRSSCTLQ

[13] = molecular target: T5, Serine/threonine-protein kinase ULK3 (Homo sapiens); conditions: at 10 µM
[14] = molecular target: Angiopoietin-1 receptor (Homo sapiens) (UniProt Q02763); conditions: at 1 µM
Sequence of Angiopoietin-1 receptor (Homo sapiens) (Q02763 whole entry): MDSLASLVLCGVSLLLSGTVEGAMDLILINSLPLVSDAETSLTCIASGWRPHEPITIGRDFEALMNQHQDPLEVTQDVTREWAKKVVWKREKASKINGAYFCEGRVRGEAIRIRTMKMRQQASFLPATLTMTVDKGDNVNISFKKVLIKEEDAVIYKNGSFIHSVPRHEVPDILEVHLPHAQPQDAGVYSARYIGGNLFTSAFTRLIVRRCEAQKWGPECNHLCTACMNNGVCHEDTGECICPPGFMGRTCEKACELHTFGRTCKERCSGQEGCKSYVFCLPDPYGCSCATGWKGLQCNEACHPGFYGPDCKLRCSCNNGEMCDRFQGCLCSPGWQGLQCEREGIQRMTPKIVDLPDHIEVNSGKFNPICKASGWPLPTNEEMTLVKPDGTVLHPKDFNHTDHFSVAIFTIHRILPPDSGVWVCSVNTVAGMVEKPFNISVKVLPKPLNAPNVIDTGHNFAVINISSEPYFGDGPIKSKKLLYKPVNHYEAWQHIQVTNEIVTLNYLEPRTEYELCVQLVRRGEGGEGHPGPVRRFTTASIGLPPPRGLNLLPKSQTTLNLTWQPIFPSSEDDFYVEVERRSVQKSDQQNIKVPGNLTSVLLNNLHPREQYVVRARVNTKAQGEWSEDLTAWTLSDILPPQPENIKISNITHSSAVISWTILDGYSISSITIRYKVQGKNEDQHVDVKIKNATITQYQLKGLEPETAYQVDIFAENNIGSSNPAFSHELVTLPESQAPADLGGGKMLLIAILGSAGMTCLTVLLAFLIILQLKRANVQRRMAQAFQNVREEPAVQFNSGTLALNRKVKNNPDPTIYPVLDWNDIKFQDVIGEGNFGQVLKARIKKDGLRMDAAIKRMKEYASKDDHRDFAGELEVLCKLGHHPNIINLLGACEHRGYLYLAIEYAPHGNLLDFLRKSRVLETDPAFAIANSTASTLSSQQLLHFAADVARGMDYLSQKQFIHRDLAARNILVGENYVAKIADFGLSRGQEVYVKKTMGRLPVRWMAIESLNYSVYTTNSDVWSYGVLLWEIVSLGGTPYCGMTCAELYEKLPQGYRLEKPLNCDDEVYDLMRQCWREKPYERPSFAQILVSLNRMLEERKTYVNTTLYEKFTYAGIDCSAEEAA

[15] = molecular target: Angiopoietin-1 receptor (Homo sapiens) (UniProt Q02763); conditions: at 10 µM
[16] = molecular target: T6, Serine/threonine-protein kinase ULK2 (Homo sapiens) (UniProt Q8IYT8); conditions: at 1 µM
T6 sequence (whole entry): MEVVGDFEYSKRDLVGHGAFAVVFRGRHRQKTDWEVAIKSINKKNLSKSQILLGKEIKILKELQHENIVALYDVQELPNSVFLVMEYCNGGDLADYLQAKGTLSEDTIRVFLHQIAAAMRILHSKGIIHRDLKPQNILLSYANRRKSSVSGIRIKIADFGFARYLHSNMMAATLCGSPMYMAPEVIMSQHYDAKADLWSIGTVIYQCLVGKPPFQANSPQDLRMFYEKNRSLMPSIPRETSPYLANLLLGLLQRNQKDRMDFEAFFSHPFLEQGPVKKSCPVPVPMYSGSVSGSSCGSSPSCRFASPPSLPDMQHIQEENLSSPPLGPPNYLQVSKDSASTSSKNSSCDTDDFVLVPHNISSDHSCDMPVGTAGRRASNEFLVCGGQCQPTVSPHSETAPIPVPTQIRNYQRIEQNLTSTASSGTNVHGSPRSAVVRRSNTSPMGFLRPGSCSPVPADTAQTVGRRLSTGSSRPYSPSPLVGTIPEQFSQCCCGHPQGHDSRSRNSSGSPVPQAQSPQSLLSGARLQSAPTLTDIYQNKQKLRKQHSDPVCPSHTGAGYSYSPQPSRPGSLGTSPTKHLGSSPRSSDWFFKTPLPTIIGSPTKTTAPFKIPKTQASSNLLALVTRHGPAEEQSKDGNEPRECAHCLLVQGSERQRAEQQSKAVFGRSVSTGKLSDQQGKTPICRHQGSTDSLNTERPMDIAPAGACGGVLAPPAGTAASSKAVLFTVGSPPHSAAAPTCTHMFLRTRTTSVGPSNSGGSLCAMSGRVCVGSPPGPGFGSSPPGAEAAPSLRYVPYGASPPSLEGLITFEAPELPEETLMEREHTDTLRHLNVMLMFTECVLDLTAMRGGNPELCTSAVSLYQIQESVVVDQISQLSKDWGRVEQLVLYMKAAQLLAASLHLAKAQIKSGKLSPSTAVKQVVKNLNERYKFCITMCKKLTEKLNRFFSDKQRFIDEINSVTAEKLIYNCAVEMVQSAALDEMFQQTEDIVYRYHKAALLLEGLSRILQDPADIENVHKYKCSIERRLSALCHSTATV

[17] = molecular target: T6, Serine/threonine-protein kinase ULK2 (Homo sapiens); conditions: at 10 µM
[18] = molecular target: Serine/threonine-protein kinase VRK2 (Homo sapiens) (UniProt Q86Y07); conditions: at 1 µM
Sequence of Serine/threonine-protein kinase VRK2 (Homo sapiens) (Q86Y07 whole entry): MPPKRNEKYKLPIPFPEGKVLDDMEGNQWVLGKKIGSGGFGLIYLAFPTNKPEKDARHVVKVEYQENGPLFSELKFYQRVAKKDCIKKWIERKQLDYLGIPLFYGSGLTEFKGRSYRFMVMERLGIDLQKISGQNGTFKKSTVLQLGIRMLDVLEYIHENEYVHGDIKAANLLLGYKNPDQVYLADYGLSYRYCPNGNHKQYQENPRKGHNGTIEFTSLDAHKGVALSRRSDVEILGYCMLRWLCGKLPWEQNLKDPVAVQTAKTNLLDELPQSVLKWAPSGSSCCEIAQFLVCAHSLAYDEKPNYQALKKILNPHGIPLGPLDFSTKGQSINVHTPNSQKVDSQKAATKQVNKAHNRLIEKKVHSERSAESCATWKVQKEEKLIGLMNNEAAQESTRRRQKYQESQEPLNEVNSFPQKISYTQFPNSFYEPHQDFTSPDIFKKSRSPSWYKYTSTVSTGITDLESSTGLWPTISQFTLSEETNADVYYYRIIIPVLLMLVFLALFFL

[19] = molecular target: Serine/threonine-protein kinase VRK2 (Homo sapiens) (UniProt Q86Y07); conditions: at 10 µM

Compound	residual activity [1] [%]	residual activity [2] [%]	residual activity [3] [%]	residual activity [4] [%]	residual activity [5] [%]	residual activity [6] [%]	residual activity [7] [%]	residual activity [8] [%]	residual activity [9] [%]	residual activity [10] [%]	residual activity [11] [%]	residual activity [12] [%]	residual activity [13] [%]	residual activity [14] [%]	residual activity [15] [%]	residual activity [16] [%]	residual activity [17] [%]	residual activity [18]	residual activity [19] [%]
CCOC(=O)c1c(C)[nH]c(/C=C2\C(=O)Nc3ccccc32)c1C	93	83	97	88	92	13	32	73	45	97	91	76	70						
Nc1ncnc2c1cnn2-c1ccccc1	92	87		99	90	91	83		97		78		91	73	102	101	98	102% (inactive)	90
CCCC(=O)Oc1ccc2[nH]c(C(=O)c3cc4ccccc4[nH]3)cc2c1	93	82	96	85	94	87	87		13	102	82	105	85	78	49	103	97	105% (inactive)	84
